# The full ranking holds about 3,200 compounds; the median of “TSA(with NAD+) / Primary screening (TSA) / delta Tm (K)” is about -0.04, and the highest 2% start at about 0.37. Only a selection was taken, and the highest values are over-represented in it overall.
# Target: NAD-dependent deacetylase Sirtuin 1 (human, UniProt Q96EB6)
# Test: primary screen, delta tm
# Set-up: single well (n = 1, as 'the same TSA')
# Settings: 10 µM
# Sequence of NAD-dependent deacetylase Sirtuin 1 (Q96EB6 2-747 limits assumed): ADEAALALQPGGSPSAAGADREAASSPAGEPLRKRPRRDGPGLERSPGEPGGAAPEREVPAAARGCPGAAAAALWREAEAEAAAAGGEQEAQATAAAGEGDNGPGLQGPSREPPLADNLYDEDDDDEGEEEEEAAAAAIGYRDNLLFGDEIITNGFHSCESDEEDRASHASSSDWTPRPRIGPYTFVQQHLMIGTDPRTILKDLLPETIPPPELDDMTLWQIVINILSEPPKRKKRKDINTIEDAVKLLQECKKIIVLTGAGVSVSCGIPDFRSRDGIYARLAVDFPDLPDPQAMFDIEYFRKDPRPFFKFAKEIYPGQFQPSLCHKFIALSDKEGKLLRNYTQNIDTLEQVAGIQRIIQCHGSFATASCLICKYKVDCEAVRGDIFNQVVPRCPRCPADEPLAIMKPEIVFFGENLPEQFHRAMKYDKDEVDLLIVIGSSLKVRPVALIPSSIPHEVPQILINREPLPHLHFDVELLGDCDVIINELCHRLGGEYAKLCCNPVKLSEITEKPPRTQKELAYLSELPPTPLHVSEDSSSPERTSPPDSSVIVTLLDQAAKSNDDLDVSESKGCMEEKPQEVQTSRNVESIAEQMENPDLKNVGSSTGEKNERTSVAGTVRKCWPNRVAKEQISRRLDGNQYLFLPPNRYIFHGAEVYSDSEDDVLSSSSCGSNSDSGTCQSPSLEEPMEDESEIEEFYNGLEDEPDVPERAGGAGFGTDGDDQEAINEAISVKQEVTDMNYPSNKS
row,SMILES,TSA(with NAD+) / Primary screening (TSA) / delta Tm (K)
1,O=C(CCc1c[nH]c2ccccc12)Nc1nnc(-c2ccccc2)o1,0.39 K
2,O=C1CCCCC(C(=O)Nc2ccc(-c3nc4ccccc4[nH]3)cc2)N1 (centres unmarked),0.16 K
3,CN(c1ccccc1)S(=O)(=O)c1ccc(C(=O)NNC(=O)C23CC4CC(CC(C4)C2)C3)cc1,0.08 K
4,COc1ccc(CC(=O)NCCNC(=O)c2ccc(C)c(F)c2)cc1,-0.13 K
5,O=C(O)c1ccc2[nH]c(C(F)(F)F)nc2c1,-0.14 K
6,Cc1cccc(-c2nc3ccccc3n3c(C)nnc23)c1,-0.13 K
7,Cc1sc2nc(-c3cccnc3)nc(N3CCC(C(N)=O)CC3)c2c1C,-0.01 K
8,CC1(C)NC(=O)N(CC(=O)Nc2sc3c(c2-c2nc4ccccc4[nH]2)CCCC3)C1=O,0.37 K
9,O=C(CSc1nnnn1-c1ccc(O)cc1)N1N=C(c2ccc3ccccc3c2)CC1c1ccccc1 (centres unmarked),0.66 K
10,Cc1ccc(C(=O)Nc2nc3ccc(NS(=O)(=O)c4ccc5c(c4)CCC(=O)N5)cc3s2)s1,0.46 K
11,C=C(Br)CN,0.06 K
12,Cc1ccc(-n2nnnc2SCc2nc3c(cnn3-c3ccccc3)c(=O)[nH]2)cc1,-0.11 K
13,CC(OC(=O)c1cc2c(s1)CCCC2)C(=O)Nc1ccc(C(N)=O)cc1 (centres unmarked),0.01 K
14,CCCOC(=O)c1ccc(NC(=O)c2cccc(S(=O)(=O)N(C)c3ccc(OC)cc3)c2)cc1,0.29 K
15,Cc1sc2nc(-c3cccs3)nc(N3CCC(C(N)=O)CC3)c2c1C,0.53 K
16,NC(=O)CCN(Cc1ccccc1)C(=O)COC(=O)C12CC3CC(C1)CC(c1ccccc1)(C3)C2,-0.03 K
17,COc1cccc(NC(=O)c2cccc(S(=O)(=O)N(C)c3ccc(C)cc3)c2)c1,-0.06 K
18,CCN(CC(=O)Nc1ccc(OC)cc1)CC(=O)Nc1ccc(C(N)=O)cc1,-0.04 K
19,Cc1ccc(N(C)S(=O)(=O)c2cccc(C(=O)Nc3ccncc3)c2)cc1,-0.15 K
20,CNc1cc(C)nc2c(-c3ccccc3)c(C(F)(F)F)nn12,-0.12 K
21,NC(=O)c1cc(C2CCCN(c3nccc(-n4cccn4)n3)C2)n[nH]1 (centres unmarked),0.05 K
22,COc1ccccc1C1C(C(=O)/C=C/c2ccco2)=C(O)C(=O)N1CCCN1CCOCC1 (centres unmarked),-0.18 K
23,CC(=O)Nc1ccc(NC(=O)c2cccc(S(=O)(=O)N(C)c3ccc(C)cc3)c2)cc1,-0.04 K

row,SMILES,TSA(with NAD+) / Primary screening (TSA) / delta Tm (K)
1,N#Cc1c2c(c(Cl)n3c1nc1ccccc13)CCCC2,0.03 K
2,Cc1ccc(C23CC4CC(CC(C(=O)OCC(=O)Nc5ccc(S(N)(=O)=O)cc5)(C4)C2)C3)cc1,0.29 K
3,Cn1c(=O)c2ccccc2n2c(COC(=O)Cn3nc(-c4ccc(F)cc4)oc3=O)nnc12,-0.03 K
4,COc1ccc(NC(=O)c2ccc(NC(=O)c3cnoc3C)cc2)cc1OCc1cccnc1,0.05 K
5,COCCCn1ccc(Nc2nc(C)nc3[nH]ccc23)n1,-0.03 K
6,O=C(CCc1nc2ccccc2c(=O)[nH]1)Nc1ccc(N2CCN(Cc3ccccc3)CC2)cc1,0.03 K
7,CC(O)CCCN (centres unmarked),-0.11 K
8,COc1ccc(-c2csc3nc(C)nc(N4CCN(C5CCS(=O)(=O)C5)CC4)c23)cc1OC (centres unmarked),-0.09 K
9,CCCNc1nnc(S)s1,-0.33 K
10,CN(c1ccccc1)S(=O)(=O)c1cccc(NC(=O)c2ccc(C(N)=O)cc2)c1,-0.01 K
11,CCOC(=O)C1=C(COC(=O)c2sc(-c3ccco3)nc2-c2ccccc2)NC(=O)NC1,0.06 K
12,O=C1CCc2cc(NC(=O)c3cccnc3)ccc2N1,-0.13 K
13,Cc1ccc(N(C)S(=O)(=O)c2cccc(C(=O)Nc3ccccc3C(F)(F)F)c2)cc1,-0.09 K
14,CC1CN(C(=O)/C=C/c2ccc(C(=O)O)cc2)CC(C)(C)O1 (centres unmarked),-0.13 K
15,Cc1ccc(N(C)S(=O)(=O)c2cccc(C(=O)Nc3ccc(Br)c(C)c3)c2)cc1,0.73 K
16,CC(OC(=O)Cc1c[nH]c2ccccc12)C(=O)Nc1ccc(C(N)=O)cc1 (centres unmarked),0.12 K
17,Cc1cccc(C(=O)OCc2ccc(C(=O)Nc3ccccc3)cc2)c1,-0.03 K
18,COc1ccc(CN2C(=O)/C(=C/NNC(=O)CC34CC5CC(CC(C5)C3)C4)c3ccccc3C2=O)cc1,0.06 K
19,O=C1NC(=O)C(=Cc2cn(-c3ccccc3)nc2-c2cc3ccccc3o2)C(=O)N1,-0.11 K
20,O=C1COc2cc(C(=O)Nc3ccc4c(c3)-c3ccccc3C4)ccc2N1,0.11 K
21,O=C(COC(=O)c1cccc(S(=O)(=O)NCc2ccccc2)c1)NC12CC3CC(CC(C3)C1)C2,-0.25 K
22,Cc1cc(C=C2C(=O)NC(=S)NC2=O)c(C)n1-c1cccc(C(F)(F)F)c1,-0.73 K
23,O=C1/C(=C/c2ccccc2OC(F)F)Oc2cc(O)ccc21,0.15 K

row,SMILES,TSA(with NAD+) / Primary screening (TSA) / delta Tm (K)
1,O=C1/C(=C/c2cccc(O)c2)Oc2cc(O)ccc21,-0.14 K
2,CC(=O)Nc1ccc(NCc2nnc3n(C)c(=O)c4ccccc4n23)cc1,-0.12 K
3,Cc1cc(F)ccc1N1CCCC(Nc2ccc3nnnn3n2)C1 (centres unmarked),0.68 K
4,COc1ccc(N(C)S(=O)(=O)c2cccc(C(=O)Nc3ccc(Br)cc3)c2)cc1,1.36 K
5,Cc1sc2nc(CSc3ccccc3)nc(N3CCC(C(N)=O)CC3)c2c1C,0.49 K
6,Cc1nc(-c2ccc(CCNC(=O)c3ccc(NC(N)=O)cc3)s2)cs1,0.08 K
7,O=C1/C(=C/NNC(=O)C23CC4CC(CC(C4)C2)C3)c2ccccc2C(=O)N1Cc1ccccc1,0.56 K
8,COCC(C)N (centres unmarked),-0.04 K
9,O=C(O)c1cnc2c(c1)c(=O)[nH]c(=O)n2Cc1ccccc1,-0.13 K
10,COc1ccc(C(=O)NCCc2ccc(-c3csc(C)n3)s2)cc1,-0.09 K
11,CC(=O)Nc1ccc(NC(=O)c2cccc(C(N)=O)c2)cc1C,-0.12 K
12,NCCCC(N)C(=O)O (centres unmarked),-0.08 K
13,NC(=O)CC1CCN(C(=O)CCc2c[nH]c3ccccc23)CC1,-0.03 K
14,CCCCOc1cc(C2NC(N)=Nc3nc4ccccc4n32)ccc1OC (centres unmarked),-0.22 K
15,NC(=O)C1CCN(c2nc(CN3CCCCC3)nc3sc4c(c23)CCC4)CC1,-0.19 K
16,COc1ccc(N(C)S(=O)(=O)c2cccc(C(=O)Nc3cccc4ccccc34)c2)cc1,-0.09 K
17,CCNC(=O)NCc1ccc(NC(=O)Cc2cn(CC)c3ccccc23)cc1,0.09 K
18,O=C(CC12CC3CC(CC(C3)C1)C2)NN/C=C1/C(=O)N(Cc2ccccc2)C(=O)c2ccccc21,0.19 K
19,O=C(Nc1cccc(C(F)(F)F)c1)c1cccc(NC(=O)c2cc3c(cc2[N+](=O)[O-])OCCO3)c1,0.38 K
20,C/C(=N/N)c1ccc2c(c1)-c1ccccc1C2,-0.14 K
21,NC(=O)NCc1ccc(C(=O)Nc2nc(-c3c[nH]c(C(N)=O)c3)cs2)cc1,0.11 K
22,O=C(CN1CCCCCC1=O)N1CCN(c2cnccn2)CC1,-0.04 K
23,NC(=O)c1oc2ccccc2c1NC(=O)Cc1ccc(Cl)c(Cl)c1,0.12 K

row,SMILES,TSA(with NAD+) / Primary screening (TSA) / delta Tm (K)
1,COC(C)CN (centres unmarked),-0.12 K
2,NCCC[C@@H](N)C(=O)O,-0.08 K
3,COc1ccccc1NS(=O)(=O)c1ccc(NC(=O)CNC(=O)C23CC4CC(CC(C4)C2)C3)cc1,0.08 K
4,Cc1c(CCC#N)c(Cl)n2c(nc3ccccc32)c1C#N,-0.03 K
5,Cc1nn(-c2ccc(F)cc2)c(C)c1CNCc1ccccc1,-0.23 K
6,N#CCCC(C#N)CN1CCC(CCc2ccc(O)cc2)CC1 (centres unmarked),-0.14 K
7,CCC(=O)Nc1cccc(C(=O)NNC(=O)c2nc(-c3ccccc3)n(-c3ccccc3)n2)c1,-0.06 K
8,CN(c1ccccc1)S(=O)(=O)c1cccc(NC(=O)c2cccc(C#N)c2)c1,0.08 K
9,Cc1cnc(N2CCC(Oc3ccnc(C(N)=O)c3)CC2)s1,-0.16 K
10,O=C(Nc1cccc(S(=O)(=O)N2CCOCC2)c1)C(c1ccccc1)c1ccccc1,0.16 K
11,O=C(NN/C=C1/C(=O)N(c2cccc(C(F)(F)F)c2)C(=O)c2ccccc21)c1cccc(S(=O)(=O)Nc2ccccc2Cl)c1,0.99 K
12,O=C(COC(=O)C1=COCCO1)Nc1cccc2c1C(=O)c1ccccc1C2=O,0.01 K
13,CC(NS(=O)(=O)c1cccc(C(=O)OCC(=O)Nc2sccc2C#N)c1)C12CC3CC(CC(C3)C1)C2 (centres unmarked),0.37 K
14,COc1ccc(N(C)S(=O)(=O)c2cccc(C(=O)Nc3cccc(C#N)c3)c2)cc1,0.35 K
15,O=C(CCc1ccccc1)NC1CCN(c2ccc([N+](=O)[O-])c3cccnc23)CC1,-0.21 K
16,Cc1nc(N2CCC(C(N)=O)CC2)c2c3c(sc2n1)CCCC3,0.57 K
17,O=C(COC(=O)c1cccc(NS(=O)(=O)/C=C/c2ccccc2)c1)NC12CC3CC(CC(C3)C1)C2,-0.01 K
18,COc1cccc(-c2nc(CSc3nnc(-c4ccco4)n3Cc3ccccc3)cs2)c1,-0.16 K
19,COc1ccc(CNCc2c[nH]nc2-c2ccc(C)cc2)cc1OC,-0.13 K
20,COc1ccc(-c2cc(NC(=O)CCNC(=O)c3ccc(Cl)cc3)ccc2OC(F)F)cc1,0.45 K
21,O=C(CN1CCc2ccccc21)Nc1cnc2ccccc2c1,-0.13 K
22,NS(=O)(=O)c1ccc(C(=O)Nc2ccc3c(c2)-c2ccccc2C3)cc1,0.68 K
23,O=C1NC(=O)c2ccccc2/C1=C\NNC(=O)C12CC3CC(CC(C3)C1)C2,0.48 K

# From article PMC6925144, “A prospective compound screening contest identified broader inhibitors for Sirtuin 1” (Scientific Reports, 2019)
